# From PubChem BioAssay (NCI)
# The panel holds about 83,000 compounds, 20% with a hit somewhere; the sample as a whole holds those more often.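 For each line, cells grew in 96-well plates with the test compound present at a single concentration for 48 hours.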 Activity calls are given as the source filed them.
# Test system: UACC-62 melanoma
# Assay: NCI-60 one-dose screen, 48 h (100 = growth as untreated, 0 = no growth, -100 = all killed)
# Settings: 10 µM unless noted
# Procedure: Growth inhibition of the UACC-62 human tumor cell line is measured as a screen for anti-cancer activity. Cells are grown in 96 well plates and exposed to the test compound for 48 hours. Compounds are tested at a single concentration, which is 10^-5 M for most compounds. The reported endpoint is percent growth (GI% or GIPRCNT), where numbers from 0 - 100% represent growth inhibition, and numbers from -100% - 0 represent cell death. For example, a value of 40 represents 60% growth inhibition. A value of 0 means no net growth occurred over the course of the experiment. A value of -40 indicates 40% of cells at the beginning of the experiment died by the end of the experiment. A value of -100 means all cells are dead at the end of the experiment.
# NCI-60 Human Tumor Cell Lines Screen was performed using the standard one-dose NCI protocol, which is described in more detail at https://dtp.cancer.gov/discovery_development/nci-60/default.htm.
# Compounds with GIPRCNT values below 10 were considered active. Activity score was based on GIPRCNT using the following formula: […]
# Score is 0 for GIPRCNT values of 100 or above, 50 for GIPRCNT values of 0, and 100 for GIPRCNT values of -100.
row,Structure (SMILES),growth
1,O=C(N(c1ccccc1)c1ccccc1)n1ccc2nc(Cl)nc(Cl)c21,51.9% (inactive)
2,CCOc1cc2ncc(C#N)c(Nc3ccc(F)c(Cl)c3)c2cc1NC(=O)CC1CCSS1 (stereo not given),-66% (active)
3,COc1cccc(C2=NN3C(C2)c2cc(Br)cc(OC)c2OC32CCN(Cc3ccccc3)CC2)c1 (stereo not given),98.7% (inactive)
4,COc1cc(-c2nc3ccccc3[nH]2)ccc1OCC(=O)N=Nc1c(O)[nH]c2ccc(Cl)cc12,-64.3% (active)
5,COc1cc(/C=C/C(=O)Nc2cccnc2Nc2ccc(F)cc2)cc(OC)c1OC,94.7% (inactive)
6,Cc1ccc(OC(=O)c2ccc(Cl)cc2)cc1,94.7% (inactive)
7,CC(=O)c1cc2c(N)c(C(=O)Nc3cccc4ccccc34)sc2nc1C,23.5% (inactive)
8,Cc1ccc(NC(=O)/C=C/c2ccccc2)c(C(N)=O)c1,44.2% (inactive)
9,CC1SC(c2ccc(N(C)C)cc2)N(NC(=O)C(O)(c2ccccc2)c2ccccc2)C1=O (stereo not given),79.9% (inactive)
10,FC(F)(F)c1ccc(-c2cn3nc(-c4c[nH]c5ccc(Br)cc45)sc3n2)cc1,84.8% (inactive)
11,CCCc1cc(=O)n2c(C(=O)Nc3cccc(C(=O)OCC)c3)c(C(=O)Nc3ccc(F)cc3)sc2n1,104% [30 µM] (inactive)
12,COc1ccc(-c2cc(Nc3ccnc(N4CCOCC4)n3)on2)cc1,60.5% (inactive)
13,Cn1cccc1-c1nc2c3c(ccc2[nH]1)C(=O)c1ccccc1C3=O,80.5% (inactive)
14,C=CC(=O)Nc1cccc(-c2nc(SC)nc(NCc3ccccc3)c2C#N)c1,61% (inactive)
15,O=C1Nc2c(ccc(Cl)c2Cl)/C1=C\c1cc(C(F)(F)F)cc(C(F)(F)F)c1,-3.92% (active)
16,Nc1n[nH]c2ccc([C@@H]3Nc4ccc5cn[nH]c5c4[C@H]4C5CCC(C5)[C@@H]34)cc12 (stereo not given in full),39.4% (inactive)
17,Clc1ccc2c(NCCCCNc3nc(N4CCOCC4)nc4ccccc34)ccnc2c1,99.1% (inactive)
18,COc1ccc2cc(-c3nn(-c4ccc(C(=O)O)cc4)cc3CO)ccc2c1,103% (inactive)
19,COc1cc(C=Nc2oc(-c3ccccc3)c(-c3ccccc3)c2C#N)cc(CN2CCCCC2)c1O,88.4% (inactive)
20,Cn1c(=O)c2c(nc3n(-c4ccc(Cl)cc4Cl)c(Sc4nc(-c5ccccc5)c(C#N)c(=O)[nH]4)cn23)n(C)c1=O,63.2% (inactive)

row,Structure (SMILES),growth
1,CCOc1nc(-c2ccccc2)cc2c(O)c(C(=O)N/N=C/c3ccc(O)cc3O)[nH]c(=O)c12,9.73% (active)
2,Cc1oc(-c2ccc(Cl)cc2Cl)cc1C(=O)Nc1nccs1,91.7% (inactive)
3,COc1ccc(C2C(C#N)=C(N)Oc3n[nH]c(-c4cccs4)c32)cc1I (stereo not given),79.1% (inactive)
4,O=C(C(=O)c1ccc2c(c1)OCO2)c1ccc2c(c1)OCO2,105% (inactive)
5,C#CC(F)(F)[C@]1(O)CC[C@H]2[C@@H]3CCC4=CC(=O)CCC4=C3[C@@H](c3ccc(C4CC4)cc3)C[C@@]21C,26.7% (inactive)
6,N#CCCN=Nc1c(O)[nH]c2ccc([N+](=O)[O-])cc12,93.2% (inactive)
7,Cc1cc(C)nc(SC2=C(Nc3cccc(Cl)c3)C(=O)N(Cc3ccccc3)C2=O)n1,61.4% [30 µM] (inactive)
8,CCOC(=O)c1cc(C(=O)c2ccc(O)c(O)c2)n2ccc(-c3ccn4c(C(=O)c5ccc(O)c(O)c5)cc(C(=O)OCC)c4c3)cc12,97.9% (inactive)
9,NC(=O)c1cc(I)ccc1NC(=O)/C=C/c1ccccc1Cl,37.8% (inactive)
10,Cc1cc(N2CCN(C)CC2)nc(NC2CCCC(Nc3ccnc4cc(Cl)ccc34)C2)n1 (stereo not given),-90.7% (active)
11,CCN(CC)CCCCNc1c2ccc(Cl)cc2nc2ccc(OC)cc12,-30.8% (active)
12,O=C(COc1cccc(/C=C2\COc3ccc(Cl)cc3C2=O)c1)c1ccc(Cl)cc1,80.9% (inactive)
13,Cc1cc(N2CCSCC2)nc(NC2CCCC(Nc3ccnc4cc(Cl)ccc34)C2)n1 (stereo not given),-87.8% (active)
14,Fc1ccc2[nH]cc(SSc3c[nH]c4ccc(F)cc34)c2c1,63.8% (inactive)
15,CN1C(=O)C2(SCC(C(=O)NCc3ccccc3)N2C(=O)C2CCCCC2)c2ccccc21 (stereo not given),93.4% (inactive)
16,O=C(/C=C/c1cccc(Cl)c1)c1ccc(O)c(CN2CCN(c3cc4c(cc3F)c(=O)c(C(=O)O)cn4C3CC3)CC2)c1,34.9% (inactive)
17,O=C1/C(=C/C(Cl)=C/c2ccccc2)SC(=S)N1CCc1ccc(O)cc1,-24.7% (active)
18,CCN(CC)c1ccc2c(c1)Oc1nc(N)c(C#N)c(N)c1C2Sc1ccc(SC)cc1 (stereo not given),-14.4% (active)
19,CN(CCCCCl)P(=O)(OCc1ccc([N+](=O)[O-])o1)C(F)(F)c1ccc(CC(=O)NC[C@@H](O)/C=C\[C@@H](O)[C@H](CO)Cc2ccccc2)cc1 (stereo not given in full),74.4% (inactive)
20,COc1cc2c(cc1-c1c(C)noc1C)ncc1nc(C3CCOCC3)n([C@@H](C)COC(F)F)c12,20.7% (inactive)
